Screening results as filed in PubChem BioAssay.
A selection: hits, their analogues and other compounds. The true share with any hit is near 3%.
Nrf2 ARE act: activates Nrf2 signaling; AREc32 ARE-luciferase reporter (MCF7-derived line), luminescence, 24 h; Potency, µM (highest dose often 46.1 µM), for the others: top-dose activation, usual class: activators; 410,000 compounds, 0.31% hits; AID 624171; also: potency is read from the fitted curve at half-maximal effect; % of control where 0% means no effect; nearly all actives have a fitted effect of over 65% in size
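Cells of the AREc32 ARE-luciferase line are plated in OPTI-MEM containing 5% FBS and left overnight at 37 deg C. Compounds are pinned in, incubation continues 24 hr, and firefly luciferase signal is then measured.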
GRP78 ERSR act: inducers of ER stress response in human glioma cells; U87-MG GRP78 promoter luciferase reporter, 16 h; Potency, µM, without a hit: at the highest dose activation, usual class: activators; 420,000 compounds, 0.02% hits; also: potency is read from the fitted curve at half-maximal effect; series mostly up to about 76 µM; % of control where 0% means no effect; nearly all actives have a fitted effect of over 35% in size
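Stably transfected U87-MG human glioma cells carrying a GRP78-based luminescent sensor were seeded at 1000 cells/well, pin-dosed with compounds and incubated 16 h. Luciferase reagent was then added, and end-point luminescence was read after 10 min at room temperature.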
D3 ag: D3 dopamine receptor (human) agonism. P35462. D3R DiscoveRx beta-arrestin cells, luminescence, 90 min. max activation, %. 410,000 compounds, 0.58% hits; in the data active = max activation above about 30%; also: 0% is about no effect
Target sequence (P35462 whole entry, looked up): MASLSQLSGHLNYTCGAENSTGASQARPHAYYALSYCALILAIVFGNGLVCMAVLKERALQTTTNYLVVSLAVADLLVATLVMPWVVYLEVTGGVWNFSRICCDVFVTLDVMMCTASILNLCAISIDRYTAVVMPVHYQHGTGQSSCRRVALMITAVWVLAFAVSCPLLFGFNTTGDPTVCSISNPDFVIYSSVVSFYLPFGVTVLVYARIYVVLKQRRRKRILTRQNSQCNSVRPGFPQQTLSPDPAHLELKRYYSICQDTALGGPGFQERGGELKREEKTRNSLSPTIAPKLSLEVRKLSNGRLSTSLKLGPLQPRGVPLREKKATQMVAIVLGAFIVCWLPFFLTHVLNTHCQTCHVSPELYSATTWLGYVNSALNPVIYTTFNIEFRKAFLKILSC
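Agonist-mode cell screen: cells plated at 1500/well and incubated overnight at 37 °C, then exposed to library compounds for 90 min at 37 °C. Detection reagent was added for 30–60 min at room temperature, and luminescence was read.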
D3 antag: D3 dopamine receptor (human) antagonism; P35462; D3R cells, DiscoveRx beta-arrestin luminescence, antagonist mode; stronger effect = lower value; max response, negative = inhibition, %; 360,000 compounds, 2.5% hits; AID 652054; in the data active = max response below about -50%; inconclusive = no clear call, values can overlap the other calls; also: % is scaled to controls: 0 for no effect and ±100 for the full control effect
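Cells expressing the human receptor were seeded at 1500 cells/well, incubated overnight at 37 degrees C in 5% CO2, then exposed to library compounds with dopamine controls for 90 minutes at 37 degrees C before luminescent detection.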
Starred values were filed as active, the others as inactive; u = inconclusive; x = no result given; ! = repeats disagree; [ ] = remark or other dose. Unless noted, calls follow the shape of the dose curve; as a rule, active = well fitted curve in the direction sought with a large enough effect; inconclusive = small, poorly fitted or top-dose-only effect, or another doubt; inactive = no such curve, though single readings can be large; an effect the other way counts as inactive or inconclusive.

SMILES	Nrf2 ARE act	GRP78 ERSR act	D3 ag	D3 antag
COc1ccc(C(=O)Nc2ccc(-n3nncc3-c3ccc(OC)c(OC)c3)cc2)cc1	12%	-2%	14	x
CNC(=O)c1nnsc1S(=O)c1ccc(Cl)cc1 (configuration not stated)	-2%	-12%	-22	-55*
O=C(CNC(=S)NC(=O)c1ccccc1Br)c1ccccc1	2.2µM*	-1%	1	-12
CSc1ccc(CN2CCC(C)(Oc3ccc(-n4ccnc4)cc3)C2)cc1 (configuration not stated)	7%	-5%	-22	-97*
COc1ccc(CC(=O)N2CCc3cc(OC)c(OC)cc3C2)cc1	0%	0%	5	3
CC(C)C[C@@H](CNCC(=O)[C@H](CC(C)C)NC(=O)c1[nH]cnc1C(=O)N[C@@H](C)CN)NC(=O)c1nc[nH]c1C(=O)N[C@@H](CC(=O)O)C(=O)O	3%	-3%	17	-15
CC1(C)CC(=O)C=C(c2ccc(Oc3ccccc3)cc2)C1	1%	2%	-6	-65*
COc1cc(OC)cc(-c2nc3ccccc3c(=O)n2OC(=O)c2ccc(C)c(C)c2)c1	7%	1%	30*	109
COc1ccc(NC(=O)c2cnc(Nc3ccc(C)c(Cl)c3)c3ccccc23)c(OC)c1	0%	-2%	-9	x
O/N=C(/C[n+]1cccc(Br)c1)c1ccc2ccccc2c1	x	0%	x	x
CC(=NNC(=S)N1CCCC1)c1ccccn1	u	-4%	-9	-7
CCN1CCCC1CNC(=O)c1ccc(Sc2ccccc2Cl)c([N+](=O)[O-])c1 (configuration not stated)	3%	-2%	-15	-75*
O=C(CCCCn1c(=O)c2ccccc2n(CC(=O)NC2CCCC2)c1=O)NC1CCCC1	0%	-5%	-1	-16
CCCN(CCC)CCCNC(=O)c1cc2c(-c3ccc(OC)c(OC)c3)nn(C)c2s1	11%	-6%	-15	-92*
CCC(C)n1ncn(-c2ccc(N3CCN(c4ccc(OC[C@H]5CO[C@](Cn6cncn6)(c6ccc(Cl)cc6Cl)O5)cc4)CC3)cc2)c1=O (some centres not stated)	x	x	7	x
COCCNC(=O)C1(C(F)(F)F)C/C(=C\Cc2ccccc2)CCCO1 (configuration not stated)	x	-4%	x	x
CC(C)C(NS(C)(=O)=O)c1nnc2n1CCN(Cc1ccnc3ccccc13)CC2 (configuration not stated)	x	2%	x	x
O=S(=O)(CC(CN1CCCCC1)N1CCCCC1)c1ccc2ccccc2c1 (configuration not stated)	u	-10%	-26	-85*
O=C1/C(=C\c2cccs2)CCC/C1=C\c1cccs1	x	x	5	x
O=C(CSc1nc2c([nH]c3ccccc32)c(=O)n1-c1ccc(F)cc1)N1CCCCCC1	-1%	-3%	33*	x
CCN(CC)S(=O)(=O)c1ccc(S(=O)(=O)Nc2ccc(C(=O)N3CCCC3)cc2)cc1	0%	3%	-13	-56*
Fc1ccccc1N1CCN(CCCNc2ccc3nncn3n2)CC1	-1%	-5%	46*	-61*
CC(=O)c1ccc(NC(=O)c2cc3c(=O)oc4ccc(C)cc4c3s2)cc1	0%	-3%	7	x
COc1cccc(CNS(=O)(=O)c2cc3c4c(c2)CCN4C(=O)CC3)c1	0%	-5%	-29	-72*
COc1cccc(CN2CCC(n3cc(C(=O)NC4CCCC4)nn3)CC2)c1O	x	-2%	x	x
SMILES	Nrf2 ARE act	GRP78 ERSR act	D3 ag	D3 antag
Cc1cccc(CN2CCN(CC(=O)O)C2=O)c1	0%	-3%	-1	-109*
COC1=C(OC)C(=O)C(Sc2ccc3ccccc3c2)=CC1=O	u	-13%	-28	-62*
COc1ccc(/C=C/C(=O)NC(=S)N2CCOCC2)cc1	0%	-1%	0	-11
Cc1nnc(NC(=O)CSc2ncnc3c2cnn3-c2ccccc2C)s1	0%	-3%	6	-63*
O=C(O)c1cccc(NC(=O)C2CC(=O)N(Cc3ccccc3)C2)c1 (configuration not stated)	-1%	-2%	4	-51*
CC(=O)N1CN(C2CCS(=O)(=O)C2)Cc2c1sc1c2CCCC1 (configuration not stated)	0%	-1%	9	-56*
COc1cc2c(=O)n(CCCN3CCOCC3)c(=S)[nH]c2c(OC)c1OC	-1%	5%	-4	-83*
CCOc1ccc(C(=O)c2cn(CC(=O)Nc3ccc4c(c3)OCO4)c3ccc(OC)cc3c2=O)cc1	-1%	-2%	1	x
CC(=O)OCC1=C[C@@H]2OC(=O)C3=CO[C@@H](O[C@@H]4O[C@H](CO)[C@@H](O)[C@H](O)[C@H]4O)[C@H]1[C@@H]32	0%	-2%	70*	-11
CCNc1nc(N)c(C(=O)c2ccc(Cl)s2)s1	-1%	-2%	-2	-51*
c1cc(OCCCN2CCCCC2)ccc1CN1CCCCC1	1%	-10%	-6	-17
C=CCNS(=O)(=O)c1ccc(OCC(=O)OCC)cc1	0%	-2%	7	-60*
COc1ccc(-n2cc(CNCCCn3ccnc3)c(-c3ccccc3Cl)n2)cc1	0%	-2%	-3	u
Oc1c(Cl)cc(Cl)cc1/C=N/c1nccs1	u	-10%	-15	0
O=C(O)c1cccc2c1/C(=N/Nc1ccc([N+](=O)[O-])cc1[N+](=O)[O-])c1ccccc1-2	4%	-4%	-6	-54*
COc1ccccc1N1CCN(C(=O)c2cccc(Oc3ccccc3)c2)CC1	-1%	-4%	0	16
COCCNC(=O)C1(C)CCCN(Cc2ccc(C)c3ccccc23)C1 (configuration not stated)	1%	-2%	-11	-52*
CCCc1cc(C(=O)Nc2c(C)nn(Cc3c(Cl)cccc3Cl)c2C)no1	4%	11%	5	x
COc1ccccc1C(=O)C1CCCN(Cc2ccc3c(c2)OCCO3)C1 (configuration not stated)	0%	-3%	-38	-50*
O=C(CSc1nccc(-c2cccs2)n1)Nc1cccc(Cl)c1Cl	2.2µM*	-5%	7	3
O=C(c1ccc(F)cc1)C1CCN(C(=O)c2ccc(Cl)cc2)CC1	1%	1%	-5	-28
O=C(c1sccc1Cl)N1CCN(Cc2ccc3c(c2)OCO3)CC1	3%	-1%	-20	-5
COc1ccc(C(=O)N2CCN(c3nc4c(C)c(Cl)ccc4s3)CC2)c(OC)c1	4%	-4%	34*	x
COc1ccc(-c2nnc(C3CCN(S(=O)(=O)c4cccc(Cl)c4)CC3)o2)cc1	5%	-2%	3	x
O=C(c1cccc(C(=O)N(c2ccccn2)C2CCCCC2)c1)N(c1ccccn1)C1CCCCC1	6%	0%	-10	-54*
